# Bioassay records from PubChem.
# Compounds with a hit are over-represented: about 4.1% of the library has one in this group of screens.
# Gli-Sufu antag: blocks Gli-Sufu signaling in a luciferase reporter | Sufu-KO-LIGHT fibroblasts, Gli luciferase reporter luminescence | inhibition, % at 5 µM | 0.74% of 340,000 active;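 active = inhibition above about 55%, limit read from the data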;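 note: 0% = DMSO-treated cells and 100% = wells with medium but no cells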
# Jurkat NFkB inh: lowers PMA/ionomycin-induced NF-kB signal in Jurkat cells | PMA/ionomycin-induced NF-kB luciferase reporter, luminescence | inhibition, % at 4 µM | 0.53% of 330,000 active | AID 435003; in the data active = inhibition above about 50%
# 697 NFkB inh: lowers PMA/ionomycin-induced NF-kB signal in 697 B cells. 697 B-cell NF-kB luciferase reporter, 16 h. inhibition, % at 4 µM. 0.33% of 330,000 active. AID 435022; in the data active = inhibition above about 35%
# aSyn 5UTR inh: 5' untranslated region of α-synuclein, MLPCN primary screen. alpha-synuclein 5'UTR reporter, inhibitor activity. inhibition, % (tested at 7.5 µM). 0.82% of 300,000 active. AID 1813; in the data active = inhibition above about 60%;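 note: H4 neuroglioblastoma cells stably carrying SNCA 5'UTR luciferase fusion; 0% = DMSO wells and 100% = positive control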
# Mdm2 MdmX PPI: disrupts the human Mdm2-MdmX interaction; inhibition, % at 8 µM; 3% of 330,000 active; SaOS-2 split-luciferase Mdm2/MdmX complementation, luminescence;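 active = inhibition of at least 50% at 8 µM in the primary screen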
# Target sequence (O15151 whole entry, looked up): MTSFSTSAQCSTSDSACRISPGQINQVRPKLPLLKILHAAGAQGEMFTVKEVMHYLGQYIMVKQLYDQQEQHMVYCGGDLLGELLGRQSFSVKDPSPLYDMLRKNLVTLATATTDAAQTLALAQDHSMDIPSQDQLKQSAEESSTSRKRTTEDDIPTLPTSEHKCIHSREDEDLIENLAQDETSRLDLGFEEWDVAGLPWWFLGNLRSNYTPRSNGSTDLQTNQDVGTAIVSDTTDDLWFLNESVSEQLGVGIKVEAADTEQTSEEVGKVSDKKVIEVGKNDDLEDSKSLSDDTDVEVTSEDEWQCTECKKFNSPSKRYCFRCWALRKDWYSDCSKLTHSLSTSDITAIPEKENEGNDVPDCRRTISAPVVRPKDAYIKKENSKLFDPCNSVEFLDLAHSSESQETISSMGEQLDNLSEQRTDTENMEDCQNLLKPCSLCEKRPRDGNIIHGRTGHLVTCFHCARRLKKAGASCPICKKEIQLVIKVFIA
# Target sequence (Q00987 whole entry, looked up): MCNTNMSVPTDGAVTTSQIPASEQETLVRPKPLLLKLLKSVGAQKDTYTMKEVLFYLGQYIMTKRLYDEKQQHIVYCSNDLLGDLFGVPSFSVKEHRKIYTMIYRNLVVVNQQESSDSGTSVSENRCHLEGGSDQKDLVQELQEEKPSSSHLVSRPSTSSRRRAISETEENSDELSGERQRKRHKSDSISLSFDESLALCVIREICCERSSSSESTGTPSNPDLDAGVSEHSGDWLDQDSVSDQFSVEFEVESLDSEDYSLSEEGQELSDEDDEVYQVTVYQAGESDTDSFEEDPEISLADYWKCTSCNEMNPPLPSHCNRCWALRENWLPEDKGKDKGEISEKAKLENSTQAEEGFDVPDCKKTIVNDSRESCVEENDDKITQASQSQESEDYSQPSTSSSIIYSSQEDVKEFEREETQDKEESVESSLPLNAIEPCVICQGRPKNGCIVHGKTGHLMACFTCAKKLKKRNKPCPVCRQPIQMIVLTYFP
# KLF5 inhibitor: suppresses KLF5 promoter-driven expression. 0.23% of 290,000 active. inhibition, % at 5 µM. DLD-1 KLF5 promoter-luciferase reporter, luminescence;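 active = inhibition above a per-plate limit of that plate's mean compound inhibition plus 3 SD, cut at about 60% in these data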;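 note: 0% = DMSO wells and 100% = LY294002 at 200 µM; higher means less KLF5 promoter-driven luciferase light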
# Jurkat NFkB conf: inhibitors of the PMA/ionomycin-induced NF-kB reporter in Jurkat cells, retest. shares compounds with Jurkat NFkB inh. Jurkat NF-kB luciferase, 16 h. inhibition, % at 4 µM. 27% of 2,700 active;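 active = inhibition reaching about 45% at 4 µM in either replicate, limit read from the data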;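 note: plate controls were PMA/ionomycin stimulated DMSO wells for no effect and unstimulated DMSO wells for full effect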
# * = called active by the depositor; nt = no result given.
SMILES,Gli-Sufu antag,Jurkat NFkB inh,697 NFkB inh,aSyn 5UTR inh,Mdm2 MdmX PPI,KLF5 inhibitor,Jurkat NFkB conf
CCCc1n(CC)c2ccccc2[n+]1CC(O)COC1CCCCC1 (stereo not given),42.7,14.8,3.2,25.4,-13.6,20.8,nt
CSc1ccc(/C=N/NC(=O)c2sccc2C)cc1,-52.7,-159.4,-187.1,-88.7,-197.7,-87.9,-93.2
Cc1ccc(O)c(NC(=O)C2CC(c3c(F)cccc3Cl)=NO2)c1 (stereo not given),7.8,51.0*,-14.9,2.8,6.1,-36.5,14.1
O=C(Cc1ccc(Cl)cc1)NCCc1c[nH]c2ccccc12,10.5,nt,nt,-10.4,nt,-11.1,nt
CN(C)S(=O)(=O)c1cccc(NC(=O)COC(=O)c2ccc3ccccc3n2)c1,-1.7,60.1*,19.3,nt,-7.0,nt,8.7
CC12CCC(=O)N1C(C(=O)NCc1ccc(Cl)cc1Cl)CS2 (stereo not given),-2.6,-18.8,-25.8,7.8,2.6,nt,nt
CN(C)c1ccc(/C=c2\sc3nc(-c4ccccc4)nn3c2=O)cc1,nt,12.1,-19.7,-18.0,0.6,-11.7,nt
CN(C(=O)c1ccc(Br)o1)C1(C)CCS(=O)(=O)C1 (stereo not given),8.0,-2.8,18.4,2.9,7.3,-30.1,nt
Oc1ccccc1C=NN=Cc1c(O)ccc2ccccc12,1.2,nt,nt,nt,nt,nt,nt
Cc1cc(NC(=O)c2cc3cccc([N+](=O)[O-])c3[nH]2)ccc1F,-72.8,-154.8,-107.1,-92.5,-93.2,-122.7,-81.2
COc1ccc(Cc2nnc(NC(=O)CS(=O)(=O)c3ccccc3)s2)cc1OC,7.5,-21.2,-18.1,-14.4,2.5,-6.2,nt
COc1ccc(OC)c(C=NNC(=O)c2ccccc2NS(=O)(=O)c2cccs2)c1,1.4,-5.3,17.8,nt,5.7,nt,nt
O=[N+]([O-])c1cccc(-c2nc(-c3ccccc3)c(-c3cccs3)[nH]2)c1,19.2,7.3,1.9,-1.6,36.6,6.2,nt
Cc1ccc(NC(=O)C2CCN(S(=O)(=O)c3ccc4c(c3)OCCO4)CC2)nc1,-0.1,-14.1,14.0,4.3,4.1,nt,nt
Cc1cccc(-c2nc(=S)c3c(o2)CCCC3)c1,-54.2,-165.7,-138.1,-132.6,-119.1,-176.6,-79.7
O=[N+]([O-])c1ccccc1OCCCOc1cccc2cccnc12,-33.6,-31.2,-50.1,-96.3,-54.6,-92.9,nt
COc1ccccc1N1CCN(CC(=O)Nc2ccc(CN3CCCCC3)cc2)CC1,6.9,-1.8,-8.1,17.5,-13.2,-3.8,nt
COc1ccc(C(C(=O)NC(C)(C)C)N(C(=O)CCC(=O)Nc2cc(C)on2)c2ccc(C)c(C)c2)cc1 (stereo not given),17.1,3.8,14.2,9.4,8.2,-6.6,nt
O=C(O)c1ccccc1-c1ccccc1C(=O)Nc1ccc(-c2nc3cc(Cl)ccc3o2)cc1,-5.6,-54.0,-34.8,-77.3,-78.4,-48.5,nt
Cc1cc(C)c(S(=O)(=O)Nc2ccc(Cl)cn2)c(C)c1,-6.4,-6.6,3.5,3.3,10.4,4.8,nt
Cc1cccc(-n2ncc3c(N(CCO)CCO)ncnc32)c1,-43.8,-55.2,-24.1,-105.7,-20.5,-59.1,nt
CC1CCCC(NC(=O)COC(=O)c2cccs2)C1C (stereo not given),2.6,-16.3,0.9,nt,-4.4,nt,nt
CC(=O)c1c(C)[nH]c(C(=O)COC(=O)CCCOc2ccccc2)c1C,31.4,-1.3,6.4,20.8,-1.2,-14.1,nt
COc1ccc(CCN(C)C2CCCN(S(=O)(=O)c3ccccc3)C2)cc1OC (stereo not given),13.3,-22.8,-15.9,24.0,6.1,-28.5,nt
Cc1cc(C)c2c(N)c(C(=O)Nc3ccc(F)cc3)sc2n1,-78.1,-155.4,-154.2,-59.6,-127.5,-184.5,-32.1
SMILES,Gli-Sufu antag,Jurkat NFkB inh,697 NFkB inh,aSyn 5UTR inh,Mdm2 MdmX PPI,KLF5 inhibitor,Jurkat NFkB conf
Oc1ccc2ccccc2c1/C=N/Nc1ccccc1,8.1,6.2,-7.7,-41.8,9.3,-20.7,nt
CCOC(=O)c1ccc(NC(=O)c2nc[nH]c2C(=O)NCCCNC(=O)c2[nH]cnc2C(=O)Nc2ccc(C(=O)OCC)cc2)cc1,-15.2,3.5,8.4,nt,18.3,nt,nt
COc1ccc(Nc2ncnc3scc(-c4ccc(OC)cc4)c23)cc1,5.4,51.6*,-45.7,-42.3,36.8,-11.5,21.6
Cc1c(C(=O)OCC2CCCO2)[nH]c2c1C(=O)CC(c1ccco1)C2 (stereo not given),8.7,54.5*,-11.6,-45.8,38.5,-14.0,-2.8
COc1ccc(C(=O)N2CCN(C(=O)c3cc(OC)c(OC)c(OC)c3)CC2)cc1,0.2,7.1,-12.2,-10.1,15.0,0.9,nt
COC(=O)c1ccc(Oc2cc(C)nc(SC)n2)cc1,0.0,55.5*,-48.0,27.5,38.8,12.3,42.3
NC1=NC2CS(=O)(=O)CC2S1 (stereo not given),4.3,2.9,-7.2,11.3,-19.1,0.1,nt
CN(C)N=Nc1ccc(S(N)(=O)=O)cc1,3.5,-6.3,22.6,24.5,2.3,-35.2,nt
CS(=O)(=O)c1ccc(Sc2nc3ccccc3s2)c([N+](=O)[O-])c1,9.4,93.7*,-24.4,-41.7,22.5,1.4,58.4*
COc1cc(CNCCO)cc(Cl)c1OCc1ccccc1Cl,-6.7,-2.4,-2.9,-2.5,25.1,-27.3,nt
CCOc1ccc(C(=O)NC(=S)Nc2cccc(S(=O)(=O)NC3=NCCC3)c2)cc1,-0.9,59.6*,5.1,110.8*,49.7,57.4,34.5
CCOc1cc(S(=O)(=O)NCc2ccccc2)ccc1Br,0.2,1.4,8.6,19.5,-15.0,3.5,nt
CCN(C(=O)COC(=O)/C=C/c1nc2ccccc2s1)c1c(N)n(Cc2ccccc2)c(=O)[nH]c1=O,-3.4,nt,nt,nt,nt,nt,nt
N#Cc1ccccc1Cn1cc(/C=N/Nc2ccc([N+](=O)[O-])cn2)c2ccccc21,12.3,67.4*,-14.8,6.5,28.2,-41.2,-5.9
COc1cc(SC)ccc1C(=O)Nc1ccc(C)cc1,-119.8,-171.0,-194.1,-141.6,-203.8,-69.8,-111.9
CC(=O)Oc1ccccc1C(=O)N(C1CCCCC1)C1CCCCC1,0.9,-7.4,15.9,-5.3,11.7,-6.4,nt
Cc1nc(Nc2cc(F)ccc2C)c2nnn(Cc3ccccc3)c2n1,-13.2,-3.1,1.6,16.5,-0.4,-24.3,nt
CN(C)c1ccc(N=Nc2ccc(S(N)(=O)=O)cc2)cc1,-93.0,-153.7,-156.3,-95.9,-72.7,-138.2,-79.2
Cc1ccc(O)c(NC(=O)c2cc(-c3ccccc3Cl)on2)c1,7.9,51.0*,-39.3,-172.6,-37.2,-101.6,35.5
Cc1ccc2nc(-c3ccccc3)nn2c1,-52.4,nt,nt,nt,nt,nt,nt
